Test results taken from PubChem BioAssay (NCI).
About 83,000 compounds went through this panel and 20% of them were active in at least one assay; those are over-represented in the sample as a whole.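 For each line, cells grew in 96-well plates with the test compound present at a single concentration for 48 hours.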 Active and inactive are the calls of the source. Rule for the calls: active = growth percent below 10; inactive = the rest.

Tests used:
Assay in all cases: NCI-60 one-dose screen, 48 h (100 = growth as untreated, 0 = no growth, -100 = all killed)
Conditions in all cases: 10 µM unless noted
[1] = system: T-47D breast
[2] = system: BT-549 breast
[3] = system: MDA-MB-435 melanoma
[4] = system: SW-620 colon
[5] = system: MCF7 breast
[6] = system: HCT-116 colon
[7] = system: HCC-2998 colon
[8] = system: KM12 colon

Measured: growth

COc1cc(/C=C/c2nc(Nc3ccc(S(=O)(=O)Nc4cc(C)on4)cc3)c3ccccc3n2)ccc1O
active: [3] -44.1%
inactive: [1] 58.4% | [2] 107% | [4] 39.1% | [5] 30.7% | [6] 54.6% | [7] 81.9% | [8] 31.8%

O=C1c2ccccc2C2(c3ccc(O)cc3)c3ccccc3Oc3cccc1c32 (stereo unspecified)
active: [3] -3.86%
inactive: [1] 21.8% | [2] 55.1% | [4] 22.7% | [5] 23.1% | [6] 14.1% | [7] 34.6% | [8] 15%

COc1cc(/C=C/C(=O)c2cccc(-n3cc(-c4ccccc4)[nH]c3=O)c2)cc(OC)c1OC
active: [1] -6.56% | [2] -13.1% | [3] -3.32% | [4] -29% | [5] -93.8% | [6] -90.3% | [7] -81.4% | [8] -53.6%

CN(C)S(=O)(=O)n1cnc([C@@H]2[C@@H]3C(=O)OC[C@@H]3C[C@]23N=CN(Cc2ccccc2)C3=O)c1
inactive: [1] 102% | [2] 116% | [3] 108% | [4] 97.3% | [5] 100% | [6] 100% | [7] 98.6% | [8] 104%

CCN(CC)c1ccc(Nc2ccc(CC(=O)c3ccccc3)cc2)cc1
inactive: [1] 74.3% | [2] 82.4% | [3] 80.2% | [4] 89.9% | [5] 83.6% | [6] 82.4% | [7] 94.9% | [8] 74.9%

N[C@H]1CCC[C@@H]1NCCCCN1C(=O)c2cccc3cccc(c23)C1=O
inactive: [1] 82.6% | [2] 74.1% | [3] 89.5% | [4] 30% | [5] 52.8% | [6] 32% | [7] 53.9% | [8] 48.4%

Cc1nc(Nc2cccc(NC(=O)Nc3ccc(Cl)cc3)c2)c2ccccc2n1
inactive: [1] 71.2% | [2] 101% | [3] 79.3% | [4] 46.7% | [5] 78.1% | [6] 67.1% | [7] 106% | [8] 69.7%

CN(C)CCn1cc(-c2ccc3c(Nc4ccc(CC(=O)Nc5cccc(F)c5)cc4)ncnc3c2)cn1
active: [1] -39.7% [30 µM] | [2] -9.36% [30 µM] | [3] -71.7% [30 µM] | [4] -64.2% [30 µM] | [5] -56.9% [30 µM] | [6] -11.9% [30 µM] | [7] -91.5% [30 µM] | [8] -83.6% [30 µM]

N#Cc1cnn2c(-c3ccc(Cl)cc3)nc(NC3CC3)nc12
inactive: [1] 82.4% | [2] 94.2% | [3] 96.8% | [4] 103% | [5] 78% | [6] 93.8% | [7] 101% | [8] 98.2%

CC1(C)N=C(N)N=C(N)N1c1cccc(CN)c1
inactive: [1] 102% | [2] 94.6% | [3] 104% | [4] 98.4% | [5] 95.9% | [6] 91.3% | [7] 100% | [8] 101%

CCN(CC)CCCC(C)NCc1ccccc1 (stereo unspecified)
inactive: [1] 105% | [2] 85.2% | [3] 100% | [4] 105% | [5] 93.8% | [6] 90.8% | [7] 99.5% | [8] 96.9%

CCCNCC(=O)Nc1ccc(C(=O)OC(C)(C)CC)cc1
inactive: [1] 103% | [2] 77.4% | [3] 113% | [4] 105% | [5] 103% | [6] 84.1% | [7] 99.9% | [8] 104%

C=C(C=O)[C@@H]1CC=C(C=O)CC1
active: [1] -27.7% | [2] -18.9% | [3] -31.4% | [4] -25.7% | [5] -17.3% | [6] 5.92% | [7] -30% | [8] -36.6%

Nc1c(-c2nc3ccccc3c(=O)[nH]2)nnn1-c1ccc(Cl)cc1
inactive: [1] 27.2% | [2] 77.8% | [3] 83.3% | [4] 99.2% | [5] 90% | [6] 78.8% | [7] 104% | [8] 82.8%

CN1C(=O)CCC(N2C(=O)c3cccc(NCCOCCOCCNC(=O)c4cc5c(o4)C(=O)c4ccccc4C5=O)c3C2=O)C1=O (stereo unspecified)
active: [2] -95.4% | [3] -94.6% | [4] -3.3% | [5] -65% | [6] -21.9% | [7] -62.2% | [8] -11.8%
inactive: [1] 11.1%

NC(=S)c1csc(CCNC(=O)c2ccccc2)n1
inactive: [1] 103% | [2] 96.5% | [3] 110% | [4] 105% | [5] 90.7% | [6] 97.6% | [7] 103% | [8] 109%

CCCCN1CCN(c2ccc3nc(-c4ccc5nc(-c6ccc(OCC)c(OCC)c6)[nH]c5c4)[nH]c3c2)CC1
inactive: [1] 39.9%
active: [2] -23% | [3] -41.2% | [4] -80.3% | [5] -69.6% | [6] -79.7% | [7] -80.4% | [8] -65.6%

O=c1oc2ccc(Cl)cc2cc1-c1cs/c(=N/N=C\c2ccc(Cl)cc2)n1/N=C/c1ccc(Cl)cc1
inactive: [1] 87.5% | [2] 109% | [3] 103% | [4] 104% | [5] 95.7% | [6] 91.9% | [7] 103% | [8] 107%

COc1cc2cc(Oc3ccc(NC(=O)Nc4cc(C(F)(F)F)cc(C(F)(F)F)c4)cc3)c(C)nc2cc1OCCN1CCCCC1
active: [1] -39.7% | [3] -94.4% | [4] -84.4% | [5] -84.8% | [6] -76.8% | [7] -94.5% | [8] -78.5%
inactive: [2] 94.3%

NC(=O)c1c(NC(=O)c2ccccn2)sc2c1CCC(=O)C2
inactive: [3] 21.3% | [4] 14.7% | [5] 39.1% | [7] 81%
active: [1] 5.3% | [2] 5.57% | [6] 9.08% | [8] 6.82%

N#Cc1c(N)nc2c(nnn2-c2cccc(C(F)(F)F)c2)c1N
inactive: [1] 48.1% | [2] 101% | [3] 108% | [4] 95.4% | [5] 60.1% | [6] 97.4% | [7] 102% | [8] 86.8%

Clc1ccc(-c2nnc(Cn3ccnc3)o2)cc1
inactive: [1] 100% | [2] 120% | [3] 105% | [4] 98.6% | [5] 94.4% | [6] 90.5% | [7] 110% | [8] 105%

CCOc1cc(N)ccc1C(=O)NCCCN(CC)CC
inactive: [1] 101% | [2] 98.8% | [3] 106% | [4] 101% | [5] 96.4% | [6] 98% | [7] 95.9% | [8] 106%

CCn1c(Sc2nnc(NC(=O)CCN3CCCC3)s2)nc2c1c(=O)n(C)c(=O)n2C
inactive: [1] 102% | [2] 110% | [3] 107% | [4] 105% | [5] 105% | [6] 105% | [7] 114% | [8] 109%

Cn1nnnc1-c1ccc(N)cc1
inactive: [1] 87.2% | [2] 93.4% | [3] 99.5% | [4] 104% | [5] 90.9% | [6] 84.6% | [7] 100% | [8] 99.4%

C=CCOc1cccc(/C=C2\SC(=Nc3ccc(O)cc3)NC2=O)c1
inactive: [1] 60.9% | [4] 23.4% | [7] 10.6%
active: [2] -16.3% | [3] -45.2% | [5] 7.91% | [6] 5.94% | [8] 6.22%

C(=C\c1nc2ccccc2[nH]1)/c1nc2ccccc2[nH]1
inactive: [1] 78.2% | [2] 118% | [3] 104% | [4] 108% | [5] 74.4% | [6] 104% | [7] 88.4% | [8] 98.1%

COc1ccc(CN2C(=O)/C(=C\c3cc(OC)c(OC)c(OC)c3)c3ccccc32)cc1
inactive: [2] 24.5% | [7] 16.9%
active: [1] -2.48% | [3] -10.9% | [4] -40.3% | [5] 7.23% | [6] -93.8% | [8] -23.7%

Cc1cn(C2CCCCC2)c(=O)[nH]c1=O
inactive: [1] 108% | [2] 102% | [3] 108% | [4] 109% | [5] 108% | [6] 107% | [7] 112% | [8] 117%

COC(=O)/C(=C\c1ccc(OC)cc1)C(=O)N1c2ccccc2Sc2ccccc21
active: [2] -45.7% | [3] -57.8%
inactive: [1] 48.4% | [4] 33.6% | [5] 26.8% | [6] 23.3% | [7] 86.8% | [8] 36.1%

COc1ccc(/C=C2\COc3ccc(O)cc3C2=O)c(OC)c1
inactive: [1] 56.4% | [2] 57.8% | [4] 54.9% | [5] 54.7% | [6] 61.9% | [7] 89.2% | [8] 24.8%
active: [3] -30%

CCCCNCC(=O)Nc1ccc(C(=O)OCC)cc1
inactive: [1] 96.8% | [2] 92.5% | [3] 105% | [4] 105% | [5] 98.4% | [6] 86.4% | [7] 100% | [8] 103%
